In publication PMC12820563, “FoxP3 forms a head-to-head dimer in vivo and stabilizes its multimerization on adjacent microsatellites”:
In all, about 16,000 sequences were measured (“rpm ratio (pull-down/input)”: median about 0.5, highest 2% from about 5.5 on). Only a selection was taken, and the highest values are over-represented in it overall.

These sequences were tested against T1, MBP-FoxP3dN (Mus musculus, UniProt Q99JB6 188-423) (assay: PD-seq (MBP pull-down with sequencing); 20 mM Tris-HCl pH 7.5, 100 mM NaCl, 1.5 mM MgCl2, 0.4 uM protein, 0.1 uM dsDNA library, 30 min, room temperature, amylose pull-down; high values mean tight binding). Settings: protein: recombinant; tags: His6-MBP; chain copies: 2; dsDNA, one strand shown.
T1 sequence: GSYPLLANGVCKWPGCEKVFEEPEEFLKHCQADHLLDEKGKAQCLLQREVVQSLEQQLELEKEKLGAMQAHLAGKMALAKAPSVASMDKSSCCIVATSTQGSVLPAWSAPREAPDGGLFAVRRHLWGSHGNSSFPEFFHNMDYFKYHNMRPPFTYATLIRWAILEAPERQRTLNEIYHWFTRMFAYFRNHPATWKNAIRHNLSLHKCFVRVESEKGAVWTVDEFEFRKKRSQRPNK
Outline: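 A fragment of mouse FoxP3 or FoxP1 without its N-terminus, carrying a His6-MBP tag and produced in E. coli, was combined at 0.4 µM with a 0.1 µM degenerate double-stranded DNA library filled in with Klenow. The mixture sat for 30 min at room temperature in Tris pH 7.5 buffer containing NaCl and MgCl2. Protein–DNA complexes were captured on amylose resin, washed three times, and the DNA was freed with proteinase K, barcoded by PCR and sequenced on Illumina. Binding is expressed as reads-per-million enrichment of pull-down over input, with replicates pooled.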

Sequence | binding signal
GATGATTGTTCTCCCAGCTGATGAATTCCGCCTCTCGAGTAAACAAATTTTCCTAATCTTTCTGTTCAAGCGCCATCTAC | 6.3 RPM ratio (pull-down/input)
GATGATTGTTCTCCCAGCTGATGAATTTTTGGAGTCGAGTAAACAAATTTTCCTAATCTTTCTGTTCAAGCGCCATCTAC | 0.23 RPM ratio (pull-down/input)
GATGATTGTTCTCCCAGCTGATGAATTGCATTCTTCGAGTAAACAAATTTTCCTAATCTTTCTGTTCAAGCGCCATCTAC | 4.62 RPM ratio (pull-down/input)
GATGATTGTTCTCCCAGCTGATGAATTAGTCCGTTCGAGTAAACAAATTTTCCTAATCTTTCTGTTCAAGCGCCATCTAC | 0.434 RPM ratio (pull-down/input)
GATGATTGTTCTCCCAGCTGATGAATTTAGCAGGTCGAGTAAACAAATTTTCCTAATCTTTCTGTTCAAGCGCCATCTAC | 0.708 RPM ratio (pull-down/input)
GATGATTGTTCTCCCAGCTGATGAATTTACCGCATCGAGTAAACAAATTTTCCTAATCTTTCTGTTCAAGCGCCATCTAC | 1.17 RPM ratio (pull-down/input)
GATGATTGTTCTCCCAGCTGATGAATTTAAGGATTCGAGTAAACAAATTTTCCTAATCTTTCTGTTCAAGCGCCATCTAC | 0.302 RPM ratio (pull-down/input)
GATGATTGTTCTCCCAGCTGATGAATTAGTACAGTCGAGTAAACAAATTTTCCTAATCTTTCTGTTCAAGCGCCATCTAC | 0.484 RPM ratio (pull-down/input)
GATGATTGTTCTCCCAGCTGATGAATTTCCGGTATCGAGTAAACAAATTTTCCTAATCTTTCTGTTCAAGCGCCATCTAC | 0.44 RPM ratio (pull-down/input)
GATGATTGTTCTCCCAGCTGATGAATTCGCATTATCGAGTAAACAAATTTTCCTAATCTTTCTGTTCAAGCGCCATCTAC | 3.53 RPM ratio (pull-down/input)
GATGATTGTTCTCCCAGCTGATGAATTGCCCTCCTCGAGTAAACAAATTTTCCTAATCTTTCTGTTCAAGCGCCATCTAC | 0.471 RPM ratio (pull-down/input)
GATGATTGTTCTCCCAGCTGATGAATTTCGCCATTCGAGTAAACAAATTTTCCTAATCTTTCTGTTCAAGCGCCATCTAC | 5.04 RPM ratio (pull-down/input)
GATGATTGTTCTCCCAGCTGATGAATTGAGCTGGTCGAGTAAACAAATTTTCCTAATCTTTCTGTTCAAGCGCCATCTAC | 0.419 RPM ratio (pull-down/input)
GATGATTGTTCTCCCAGCTGATGAATTGACAATGTCGAGTAAACAAATTTTCCTAATCTTTCTGTTCAAGCGCCATCTAC | 0.506 RPM ratio (pull-down/input)
GATGATTGTTCTCCCAGCTGATGAATTCGTTGCATCGAGTAAACAAATTTTCCTAATCTTTCTGTTCAAGCGCCATCTAC | 2.22 RPM ratio (pull-down/input)
GATGATTGTTCTCCCAGCTGATGAATTCGAGACATCGAGTAAACAAATTTTCCTAATCTTTCTGTTCAAGCGCCATCTAC | 0.446 RPM ratio (pull-down/input)

Sequence | binding signal
GATGATTGTTCTCCCAGCTGATGAATTCGCATTCTCGAGTAAACAAATTTTCCTAATCTTTCTGTTCAAGCGCCATCTAC | 4.89 RPM ratio (pull-down/input)
GATGATTGTTCTCCCAGCTGATGAATTATGCAACTCGAGTAAACAAATTTTCCTAATCTTTCTGTTCAAGCGCCATCTAC | 6.6 RPM ratio (pull-down/input)
GATGATTGTTCTCCCAGCTGATGAATTGCATCCTTCGAGTAAACAAATTTTCCTAATCTTTCTGTTCAAGCGCCATCTAC | 5.53 RPM ratio (pull-down/input)
GATGATTGTTCTCCCAGCTGATGAATTAGTGCATTCGAGTAAACAAATTTTCCTAATCTTTCTGTTCAAGCGCCATCTAC | 7.28 RPM ratio (pull-down/input)
GATGATTGTTCTCCCAGCTGATGAATTTTGGTCGTCGAGTAAACAAATTTTCCTAATCTTTCTGTTCAAGCGCCATCTAC | 0.496 RPM ratio (pull-down/input)
GATGATTGTTCTCCCAGCTGATGAATTTTGTATGTCGAGTAAACAAATTTTCCTAATCTTTCTGTTCAAGCGCCATCTAC | 6.01 RPM ratio (pull-down/input)
GATGATTGTTCTCCCAGCTGATGAATTGGATTTATCGAGTAAACAAATTTTCCTAATCTTTCTGTTCAAGCGCCATCTAC | 1.47 RPM ratio (pull-down/input)
GATGATTGTTCTCCCAGCTGATGAATTTGAGCATTCGAGTAAACAAATTTTCCTAATCTTTCTGTTCAAGCGCCATCTAC | 5.36 RPM ratio (pull-down/input)
GATGATTGTTCTCCCAGCTGATGAATTGCCGCCATCGAGTAAACAAATTTTCCTAATCTTTCTGTTCAAGCGCCATCTAC | 2.97 RPM ratio (pull-down/input)
GATGATTGTTCTCCCAGCTGATGAATTAATTTGCTCGAGTAAACAAATTTTCCTAATCTTTCTGTTCAAGCGCCATCTAC | 3.03 RPM ratio (pull-down/input)
GATGATTGTTCTCCCAGCTGATGAATTGTATAACTCGAGTAAACAAATTTTCCTAATCTTTCTGTTCAAGCGCCATCTAC | 0.812 RPM ratio (pull-down/input)
GATGATTGTTCTCCCAGCTGATGAATTATGCGCGTCGAGTAAACAAATTTTCCTAATCTTTCTGTTCAAGCGCCATCTAC | 3.33 RPM ratio (pull-down/input)
GATGATTGTTCTCCCAGCTGATGAATTATGCCACTCGAGTAAACAAATTTTCCTAATCTTTCTGTTCAAGCGCCATCTAC | 6.25 RPM ratio (pull-down/input)
GATGATTGTTCTCCCAGCTGATGAATTTGTCATTTCGAGTAAACAAATTTTCCTAATCTTTCTGTTCAAGCGCCATCTAC | 5.68 RPM ratio (pull-down/input)
GATGATTGTTCTCCCAGCTGATGAATTGCTTTGCTCGAGTAAACAAATTTTCCTAATCTTTCTGTTCAAGCGCCATCTAC | 1.22 RPM ratio (pull-down/input)
GATGATTGTTCTCCCAGCTGATGAATTCGTGGCATCGAGTAAACAAATTTTCCTAATCTTTCTGTTCAAGCGCCATCTAC | 1.13 RPM ratio (pull-down/input)
